# From PubChem BioAssay AID1224865 (Sanford-Burnham Center for Chemical Genomics, 2016)
# Out of some 360,000 compounds screened, about 1,100 (0.31%) were called active. Rule as the data show it: active = activity change above about 30% (passing the limit was not always enough); inactive = the rest. The full list was thinned out, with actives kept by preference.
# Molecular target: Hepatocyte nuclear factor 4-alpha (Homo sapiens) (UniProt P41235)
# Assay: HNF4-alpha DNA association modulation – biochemical, fluorescence polarization, FITC-DNA, primary screen (AID 1224865)
# Conditions: HNF4a-FITC DNA binding, 1 h, at 10 µM, stronger effect = higher value
# Chain of Hepatocyte nuclear factor 4-alpha (Homo sapiens) (P41235 whole entry, looked up): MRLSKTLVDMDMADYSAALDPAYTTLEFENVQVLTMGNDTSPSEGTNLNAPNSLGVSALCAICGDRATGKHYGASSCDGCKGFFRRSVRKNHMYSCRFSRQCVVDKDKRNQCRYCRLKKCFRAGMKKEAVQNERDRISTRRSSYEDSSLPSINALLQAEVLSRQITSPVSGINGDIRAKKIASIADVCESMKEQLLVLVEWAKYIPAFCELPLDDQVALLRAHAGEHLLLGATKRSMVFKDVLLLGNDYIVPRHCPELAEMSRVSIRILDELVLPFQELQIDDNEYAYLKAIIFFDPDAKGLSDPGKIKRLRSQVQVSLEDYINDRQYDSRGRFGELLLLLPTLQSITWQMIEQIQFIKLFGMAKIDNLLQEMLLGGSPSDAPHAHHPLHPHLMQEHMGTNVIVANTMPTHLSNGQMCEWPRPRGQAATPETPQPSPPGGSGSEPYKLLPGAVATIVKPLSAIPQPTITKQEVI
row,SMILES,activity change
1,CN(C)c1ccc(-n2cccc2/C=C2/SC(=Nc3ccc(F)cc3)NC2=O)cc1,35.7% (active)
2,Cc1cccn2c(=O)c(C=O)c(Nc3ccc(S(N)(=O)=O)cc3)nc12,-2.3% (inactive)
3,Cc1nc2ccccc2nc(=O)c1NNc1ccc([N+](=O)[O-])cc1,71% (active)
4,CCOc1[nH]n(-c2ccc(Cl)cc2)c(=O)c1C=Nc1ccc(O)cc1,-5.55% (inactive)
5,Cc1nn(Cc2ccc(C(=O)N3N=C(C(F)F)CC3(O)C(F)F)cc2)c(C)c1[N+](=O)[O-] (stereo unspecified),1.52% (inactive)
6,COC(=O)C1=C(C(=O)OC)C2(OC1c1ccc(Br)cc1)C(=O)c1ccccc1C2=O (stereo unspecified),0.81% (inactive)
7,O=S(=O)(Cc1ccc(Cl)cc1Cl)c1ccc(Cl)cc1,1.8% (inactive)
8,CC1(C)C/C(=C(/C#N)C(N)=O)CCO1,-0.48% (inactive)
9,O=C(CCN1C(=O)C2CCCCC2C1=O)Nc1ccc(OC(F)F)cc1 (stereo unspecified),1.26% (inactive)
10,CCN(/N=C/c1ccc(N(C)C)cc1)c1nc2ccccc2[nH]1,-0.96% (inactive)
11,Cc1ccc(CC2S/C(=C(/C#N)C(=O)N3CCOCC3)N(c3ccccc3)C2=O)cc1 (stereo unspecified),0.2% (inactive)
12,Cc1c(C(=O)NCCN2C(=O)S/C(=C\c3cccs3)C2=O)cccc1[N+](=O)[O-],-0.17% (inactive)
13,CN1/C(=c2/s/c(=C3/C(=O)N(c4ccccc4)NC3=Nc3ccccc3)n(C)c2=O)C(C)(C)c2ccccc21,66.2% (active)
14,CC(C)c1ccc(-c2nn[nH]n2)cc1,-1.88% (inactive)
15,COc1ccc(Cn2cccc(NC(=O)Nc3ccc(C#N)cc3)c2=O)cc1,-3.37% (inactive)
16,Cc1ccc(Cl)cc1N1CCN(C(=O)c2cccc3c(=O)c(C)c(-c4ccccc4)oc23)CC1,-0.99% (inactive)
17,Cc1cccc(COc2ccccc2/C=N/Nc2ccc([N+](=O)[O-])cc2)c1,53.2% (active)
18,CCn1nnc(NC(=O)c2c(OC)cccc2OC)n1,0.86% (inactive)
19,Cc1ccc(S(=O)(=O)c2ccc(Cl)cc2)cc1S(=O)(=O)NC(C(=O)O)C(C)C (stereo unspecified),-3.32% (inactive)
20,CCc1ccc2oc(-c3ccc(N)cc3)nc2c1,71.8% (active)
21,CC(C)n1c(O)c(N=Nc2ccccn2)c2ccccc21,0.04% (inactive)
22,COC(=O)c1c(C)oc(C)c1S(=O)(=O)Nc1ccc(C(C)C)cc1,-0.92% (inactive)
23,c1ccc2cc3[nH]c(CN4CCCCC4)nc3cc2c1,33.4% (active)
24,CC1=C(C(=O)Nc2cccc(C(=O)NCC(C)c3ccccc3)c2)SCCO1 (stereo unspecified),-3.05% (inactive)
25,O=C(NC1CCCC1)C1c2ccccc2OCC(=O)N1CC(F)(F)F (stereo unspecified),2% (inactive)
26,O=C(Cn1[nH]c(=O)c2ccccc2c1=O)Nc1cccc(-c2nnc3n2CCCCC3)c1,1.84% (inactive)
